Experimental data taken from PubChem BioAssay AID430 (Sanford-Burnham Center for Chemical Genomics, 2006).
The whole screen tested about 63,000 compounds, of which about 1,100 (1.7%) were called active. The sample holds actives, similar compounds and a random draw of the others, so the mix is not that of the screen. Results with a measured potency or affinity are listed apart. Unmarked numbers belong to inactive results. Rule as the data show it: active = cytotoxicity above about 50%; inactive = the rest.

experiment: HPDE-C7 pancreatic duct cell viability loss – fluorescence, HTS (AID 430); conditions: HPDE-C7 pancreatic duct cells viability, at 10 µM, active compounds read high;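 also: cells exposed to compound for 48 hours before viability readout; 0% = vehicle and 100% = reference cytotoxic drug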

Compared with `Cc1ccc(S(=O)(=O)Nc2ccc3nc(N)sc3c2)cc1`, `CSc1nc2ccc(S(=O)(=O)NC3CCCCC3)cc2s1` is higher in cytotoxicity: -16.3% for the first, 6.9% for the second.

Compared with `CCOc1cccc(/C(O)=C2/C(=O)C(=O)N(CCOC)C2c2ccc(C)o2)c1` (configuration not stated), `CCC(CC)C(=O)Nc1cccc(C(=O)NCc2ccco2)c1` is lower in cytotoxicity: -8% for the first, -24.1% for the second.

First: Cc1cc(C)nc(N2CCC(CNC(=O)CCc3ccccc3)CC2)n1
Second: Cc1cc(C(=O)OCC(=O)N2CCN(c3ccccc3)CC2)c2ccccc2n1
The cytotoxicity of the first is lower: -11.3% for the first, -8.3% for the second.

Compared with `O=C(CCc1nc2ccccc2[nH]1)Nc1ccccc1`, `Cc1cc(Nc2nc3ccccc3[nH]c2=O)n(-c2ccccc2)n1` is higher in cytotoxicity: -8.6% for the first, 8% for the second.

Compared with `CCOC(=O)c1c(C)c(C(=O)Nc2ccc3c(c2)OCCO3)c(C)n1CC`, `CCOC(=O)c1c(C)c(C(=O)Nc2ccccc2)c(C)n1CC` is lower in cytotoxicity: 17.2% for the first, 4.4% for the second.

Going from `CC(C)NS(=O)(=O)c1ccc(CCC(=O)O)cc1` to `O=C(O)c1ccc(CNC(=O)c2ccc(Br)o2)cc1`, the cytotoxicity rises from -5.7% to 0.5%.

Going from `CC1=C(C(N)=O)C(c2cccnc2)n2nc(-c3cccc(C)c3)nc2N1` (configuration not stated) to `Cc1onc(-c2ccccc2)c1C(=O)NCc1cccnc1`, the cytotoxicity rises from -15.3% to 4.9%.

First: CCc1cc(C(=O)COc2ccccc2F)c(O)cc1O
Second: CCc1cc(C(=O)Cc2nc3ccccc3[nH]2)c(O)cc1O
The cytotoxicity of the first is lower: 5.5% for the first, 9.1% for the second.

First: CCc1cc(C(=O)Cc2cnn(-c3ccccc3)c2)c(O)cc1O
Second: CCCc1cc(C(=O)Cc2ccc(C(=O)OCC)o2)c(O)cc1O
The cytotoxicity of the first is lower: 14.9% for the first, 24% for the second.

First: CC(=O)c1cnc2cc(-c3ccccc3)nn2c1C
Second: O=C(O)c1cccnc1Oc1ccccc1
The cytotoxicity of the first is lower: -20.8% for the first, -7% for the second.

First: Cc1nc(SCc2ccccc2)c(C(F)(F)F)c(=O)[nH]1
Second: Cc1nc(Nc2ccccc2)[nH]c(=O)c1CCC(C)C
The cytotoxicity of the first is higher: 2.3% for the first, -16.8% for the second.

First: Cc1ccc(Nc2nc(C)c(CCC(C)C)c(=O)[nH]2)cc1
Second: CCC1(CC)Nc2ccccc2C(=O)N1c1ccc(NC(C)=O)cc1
The cytotoxicity of the first is lower: 7.1% for the first, 10.6% for the second.

First: O=C(Cn1nc(-c2ccccc2)c2ccccc2c1=O)NCCN1CCOCC1
Second: Cc1ccc(-c2nn(CC(=O)NCCN3CCOCC3)c(=O)c3ccccc23)cc1
The cytotoxicity of the first is lower: -11.2% for the first, 0.5% for the second.

Going from `O=C(CSc1nnc(-c2ccc(O)cc2)n1Cc1ccco1)c1cccs1` to `O=C(CSc1nnc(-c2cccnc2)n1Cc1ccco1)c1ccccc1`, the cytotoxicity falls from -1.1% to -18.2%.

Going from `CC(NC(=O)c1cccs1)c1ccc2c(c1)OCO2` (configuration not stated) to `O=C(CC(SCCO)c1ccc2c(c1)OCO2)c1ccco1` (configuration not stated), the cytotoxicity rises from -2.3% to 1.4%.

Compared with `O=C(CSCc1ccco1)c1cccs1`, `O=C(NCc1ccco1)c1cc(-c2ccc(Cl)cc2)on1` is higher in cytotoxicity: -7.2% for the first, 5.9% for the second.

First: COc1ccc(N2CCN(C(=O)CSc3ccccc3N)CC2)cc1
Second: CCc1ccccc1N(CC(=O)N1CCN(c2ccccc2)CC1)S(C)(=O)=O
The cytotoxicity of the first is lower: -6.2% for the first, -3% for the second.

Going from `O=C(CCCSc1nc(-c2ccco2)cc(C(F)(F)F)n1)NCc1cccs1` to `O=C(Cc1cccs1)Nc1ccc(NC(=O)c2ccco2)cc1`, the cytotoxicity falls from -4.3% to -14.5%.

Going from `Cc1c(Cl)cccc1NC(=O)Cn1cccc1` to `CC(=O)c1cccc(NC(=O)Cc2cccs2)c1`, the cytotoxicity falls from 3.2% to -5.3%.

Compared with `O=C(CN(Cc1ccco1)C(=O)CNS(=O)(=O)c1ccccc1)NCc1ccc(F)cc1`, `O=C(CN(Cc1ccco1)C(=O)CNS(=O)(=O)c1ccc(F)cc1)NCc1ccc(F)cc1` is lower in cytotoxicity: -1.3% for the first, -4% for the second.

Going from `OCCNc1nc(Nc2ccccc2)nc(Nc2ccccc2)n1` to `CCn1c(Cc2ccccc2)nnc1SCC(=O)Nc1nc2ccccc2s1`, the cytotoxicity falls from 2.2% to -5%.

Compared with `CC(C)n1c(Nn2cnnc2)nc2ccccc21`, `CCCCNc1nc2ccccc2n1CC(=O)N1CCc2ccccc2C1` is lower in cytotoxicity: 3.1% for the first, -0.3% for the second.

First: CCOC(=O)C(C)Sc1nnc(Cn2c(=O)sc3ccccc32)n1-c1ccccc1 (configuration not stated)
Second: CCn1c(Cc2ccc(OC)cc2)nnc1SCC(=O)Nc1nc2ccccc2s1
The cytotoxicity of the first is higher: 18.4% for the first, -6% for the second.

Going from `CCOC(=O)N1CCN(C(=O)C2CCC(C(=O)N3CCN(C(=O)OCC)CC3)CC2)CC1` (configuration not stated) to `CCOCCCNC(=O)C(c1ccc(Cl)cc1)N1CCN(C(=O)c2ccco2)CC1` (configuration not stated), the cytotoxicity falls from -3.2% to -11.6%.

First: O=C(c1cccc2ccccc12)N1CCN(CC2CC=CCC2)CC1 (configuration not stated)
Second: O=C(O)c1ccccc1NS(=O)(=O)c1cccc2cccnc12
The cytotoxicity of the first is lower: -22% for the first, 21.6% for the second.

Compared with `Cc1occc1C(=O)Nc1cccc(C(=O)NCc2ccccc2)c1`, `O=C(NCc1ccccc1)c1cccc(NC(=O)c2ccco2)c1` is higher in cytotoxicity: -18% for the first, 44.7% for the second.

Compared with `O=C(NCc1ccco1)c1cccc(NC(=O)c2ccccc2)c1`, `O=C(Nc1ccc(O)cc1)c1ccc(C(=O)c2ccccc2)o1` is lower in cytotoxicity: 10.1% for the first, -1.5% for the second.

Compared with `CC(OC(=O)C1CCN(S(=O)(=O)c2ccccc2)CC1)C(=O)Nc1ncc(Cl)cc1Cl` (configuration not stated), `COc1cccc(-c2cc(C(=O)N3CCCc4ccccc43)no2)c1` is lower in cytotoxicity: -0.7% for the first, -19.5% for the second.

Going from `Cc1ncoc1C(=O)Nc1ccc(Oc2ccccc2)cc1` to `O=C(Nc1cccc2cccnc12)c1ccc(Br)o1`, the cytotoxicity rises from -20.9% to 5.6%.

Going from `COC(=O)c1c(-c2cccs2)csc1NC(=O)CN1CCOCC1` to `CCOC(=O)c1c(-c2cccs2)csc1NC(=O)CCCC(=O)O`, the cytotoxicity rises from -10.4% to 8.6%.

Going from `CCn1c(SCC(=O)Nc2cccc(C)c2)nc2c(c1=O)SC(C)C2` (configuration not stated) to `CCOC(=O)c1ccc(NC(=O)CSc2nc3c(c(=O)n2C)SC(C)C3)cc1` (configuration not stated), the cytotoxicity falls from 3.7% to 1.1%.

Compared with `COC(=O)c1ccc(C(=O)Nc2ccc(N)cc2N)cc1`, `COC(=O)c1ccccc1OC(=O)c1ccc(Br)o1` is higher in cytotoxicity: -13.9% for the first, 7.5% for the second.

Going from `c1ccc(N(c2ccccc2)c2nc(N3CCOCC3)nc(N3CCOCC3)n2)cc1` to `c1ccc2c(c1)[nH]c1c(N3CCC4(CC3)OCCO4)ncnc12`, the cytotoxicity falls from 4.8% to -10.6%.

First: COC(=O)C1(C)Nc2ccccc2C(=O)N1c1ccccc1C (configuration not stated)
Second: CC1(C)c2ssc(=S)c2-c2ccccc2N1C(=O)c1ccco1
The cytotoxicity of the first is higher: 2.8% for the first, -13.6% for the second.

Going from `Cc1cc(OCCCCCNCCO)ccc1Cl` to `CC(C)Cc1cc(C(=O)NCc2cccs2)no1`, the cytotoxicity falls from 18.7% to -21.1%.

Compared with `N#C/C(C(=O)c1ccccc1)=C1/CCCN1`, `O=C(c1ccccc1)N(Cc1ccc(F)cc1)C1CCS(=O)(=O)C1` (configuration not stated) is lower in cytotoxicity: 10.8% for the first, -9.7% for the second.

Compared with `COc1ccc(CCN2CC(C#N)=C3c4cc(OC)c(OC)cc4CCN3C2)cc1OC`, `CCOC(=O)Cn1cnc2c(C#N)c3n(c2c1=O)CCCCC3` is lower in cytotoxicity: -1.5% for the first, -8.7% for the second.

First: c1ccc2oc(NC3=NCN(CC4CCCO4)CN3)nc2c1 (configuration not stated)
Second: COc1ccc(-n2nnc3c(SCC(=O)NCC4CCCO4)ncnc32)cc1 (configuration not stated)
The cytotoxicity of the first is lower: -19.3% for the first, -2.3% for the second.

First: CCN(CC)C(=O)CSc1ncnc2c1nnn2-c1ccc(OC)cc1
Second: CCOC(=O)C1=C(C)N=C2SC(C)C(=O)N2C1/C=C/c1ccccc1OC (configuration not stated)
The cytotoxicity of the first is lower: -17.1% for the first, -8.3% for the second.

Going from `Cc1c(Br)c(C(F)(F)F)nn1CC(=O)NCC1CCCO1` (configuration not stated) to `COC(=O)c1cc2c(cc1Cl)SC(=NCCCN1CCOCC1)NS2(=O)=O`, the cytotoxicity rises from -17.2% to -1.2%.

First: CCNc1nc(CC)nc2c1oc1ccccc12
Second: Cc1nc(Nc2ccncc2)c2oc3ccccc3c2n1
The cytotoxicity of the first is higher: -12.6% for the first, -28.9% for the second.

Going from `c1ccc2c(c1)[nH]c1c(N3CCCC3)ncnc12` to `FC(F)Oc1cccc2cccnc12`, the cytotoxicity falls from 0% to -5.8%.

Compound `O=C(COc1cccc2cccnc12)Nc1nccs1` has a cytotoxicity of 8.2%.

With `CSc1nc2ccc(NS(=O)(=O)c3ccc(Cl)s3)cc2s1` the cytotoxicity was 55.3% (active).
With `CCOC(=O)c1c(C)c(C(=O)Nc2ccc(N(C)C)cc2)c(C)n1CC` the cytotoxicity was 54.2% (active).
For `CCc1cc(C(=O)Cc2ccc(F)cc2)c(O)cc1O`, the cytotoxicity was 54.4% (active).
For `CCCc1cc(C(=O)Cc2ccc(F)cc2)c(O)cc1O`, the cytotoxicity was 78.8% (active).
With `Cc1nc(Nc2ccc(F)cc2)[nH]c(=O)c1CCC(C)C` the cytotoxicity was 62.1% (active).
With `O=c1c2cccc3c2c(nn1CN1CCOCC1)-c1ccccc1-3` the cytotoxicity was 53% (active).
In the case of `O=C(CC(SCCO)c1ccc2c(c1)OCO2)c1cccs1` (configuration not stated), the cytotoxicity is reported as 54.5% (active).
With `O=C(CC(SCc1ccco1)c1ccc(O)cc1)c1cccs1` (configuration not stated) the cytotoxicity was 54.4% (active).
In the case of `O=C(CN(Cc1ccco1)C(=O)CNS(=O)(=O)c1ccc(Cl)cc1)NCc1ccc(F)cc1`, the cytotoxicity is reported as 70% (active).
In the case of `O=C(Cc1cccs1)Nc1cccc(C(=O)Nc2ccco2)c1`, the cytotoxicity is reported as 54.2% (active).
For `Cc1ccc(C(=O)Nc2cccc(C(=O)NCc3ccco3)c2)cc1`, the cytotoxicity was 62.7% (active).
With `CCOC(=O)c1c(-c2cccs2)csc1NC(=O)CN1CC(C)OC(C)C1` (configuration not stated) the cytotoxicity was 61.1% (active).
In the case of `CCOC(=O)c1ccc(NC(=O)CSc2nc3c(c(=O)n2CC)SC(C)C3)cc1` (configuration not stated), the cytotoxicity is reported as 55.3% (active).
In the case of `CC1(C)Nc2ccc(O)cc2-c2c1ssc2=S`, the cytotoxicity is reported as 67.4% (active).
In the case of `CCn1c(SCC(=O)Nc2nc3ccccc3s2)nnc1-c1ccc(OC)cc1`, the cytotoxicity is reported as 58.5% (active).
With `CCc1nc(Nc2ccncc2)c2oc3ccccc3c2n1` the cytotoxicity was 67.4% (active).
For `OC1(c2cccc(C(F)(F)F)c2)CCN(c2ncnc3c2[nH]c2ccccc23)CC1`, the cytotoxicity was 123% (active).
